The entries come from a sample that favours hits as a whole.
Shiga inhibitor – Shiga toxin inhibition; Vero cells, Shiga toxin protein synthesis inhibition reporter; inhibition, % at 38.7 µM; 290,000 compounds, 9.2% hits; AID 2315; in the data active = inhibition mostly above about 28%, no sharp cut-off; inactive = mostly below about 43%; also: 0% is about no effect
NS1 inh – blocks influenza NS1 protein function; Potency, µM (highest dose often 46.1 µM), for inactives: at the highest dose activity, positive = more growth; AID 2326; 270,000 compounds, 0.4% hits; calls by dose curve; also: potency is read from the fitted curve at half-maximal effect; actives are rising curves; nearly all actives have a fitted effect of over 50% in size
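In this qHTS, NS1 from influenza A is expressed in budding yeast, where it slows growth. Cells are switched from glucose to 2% galactose medium (pH 6.0, -URA), treated with compound, and growth recovery is read at OD600.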
TbPYK inhibitor – T. brucei pyruvate kinase inhibition; Potency, µM (highest dose often 76.8 µM), for inactives: at the highest dose activity, negative = inhibition, hits mostly inhibitors; TbPYK enzyme, Kinase-Glo Plus ATP luminescence, 45 min; 410,000 compounds, 0.12% hits; Q57TT1; also: potency is read from the fitted curve at half-maximal effect; % is scaled to controls: 0 for no effect and ±100 for the full control effect; nearly all actives have a fitted effect of over 50% in size
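Enzyme and substrate buffer are dispensed first and compound is pin-transferred. ADP at 130 uM final then starts the reaction, which runs 45 min at room temperature. Detection reagent is added for 10 min before luminescence is imaged.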
SARS PLpro yeast – blocks SARS-CoV papain-like protease in a yeast assay | S. cerevisiae expressing SARS-CoV PLpro, growth rescue | Potency, µM (doses to about 32.9 µM), for inactives: at the highest dose activity, positive = growth rescue, actives largely listed as activators | 330,000 compounds, 0.19% hits | AID 485353; calls by dose curve; also: potency is read from the fitted curve at half-maximal effect; 0% is about no effect; nearly all actives have a fitted effect of over 55% in size
CHX counter – counter-screen hit for Shiga toxin inhibitors, cycloheximide. 300,000 compounds, 12% hits. max response, %. cell reporter, cycloheximide protein synthesis inhibition counterscreen; in the data active = max response mostly above about 13%, no sharp cut-off; inactive = mostly below about 14%; also: read at 38.3 µM for the half of the compounds with a filed dose; 0% is about no effect
LmPK inh – LmPK (Leishmania mexicana) enzyme inhibition. Q27686. purified LmPK, Kinase-Glo ATP luminescence, 1 h. Potency, µM (series often up to 57.5 µM), for inactives: top-dose activity change, negative = inhibition, hits mostly inhibitors. 290,000 compounds, 0.37% hits; also: potency is read from the fitted curve at half-maximal effect; % is scaled to controls: 0 for no effect and ±100 for the full control effect
Target sequence (Q27686 whole entry, looked up): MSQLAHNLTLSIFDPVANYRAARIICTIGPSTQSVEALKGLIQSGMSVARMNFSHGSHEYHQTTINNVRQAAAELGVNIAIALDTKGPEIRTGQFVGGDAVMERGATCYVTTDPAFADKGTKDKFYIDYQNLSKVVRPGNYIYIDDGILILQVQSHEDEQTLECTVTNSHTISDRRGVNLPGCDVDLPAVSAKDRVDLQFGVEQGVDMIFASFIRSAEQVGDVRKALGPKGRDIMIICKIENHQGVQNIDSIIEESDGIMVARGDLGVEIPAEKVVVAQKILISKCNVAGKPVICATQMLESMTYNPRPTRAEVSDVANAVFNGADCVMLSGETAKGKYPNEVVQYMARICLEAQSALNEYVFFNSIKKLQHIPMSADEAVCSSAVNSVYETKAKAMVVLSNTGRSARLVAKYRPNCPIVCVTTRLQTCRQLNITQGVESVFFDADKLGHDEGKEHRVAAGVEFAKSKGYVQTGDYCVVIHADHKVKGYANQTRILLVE
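Purified LmPK (0.1 nM) with 0.5 mM PEP and 0.1 mM ADP in imidazole buffer pH 7.2 with MgCl2/KCl, 1 h at room temperature. ATP formed was read by luciferase luminescence and normalized to no-enzyme and uninhibited controls.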
The depositor's hits bear a star; u = inconclusive; x = no result shown; [ ] = another dose, or the depositor's remark. Unless noted, calls follow the shape of the dose curve; as a rule, active = well fitted curve in the direction sought with a large enough effect; inconclusive = small, poorly fitted or top-dose-only effect, or another doubt; inactive = no such curve, though single readings can be large; an effect the other way counts as inactive or inconclusive.

SMILES	Shiga inhibitor	NS1 inh	TbPYK inhibitor	SARS PLpro yeast	CHX counter	LmPK inh
COCCNC(=O)COCc1cc(-c2ccc3c(c2)OCO3)on1	35	0%	-1%	-1%	13	2%
Cc1ccc(-c2cc(C(=O)O)c3ccccc3n2)s1	25	3%	2%	-3%	23	1%
O=C1NC[C@H](CCCCN2C[C@@H](Cc3ccccc3)N(CCC3CCCCC3)C(=O)C2=O)N(CCC2CCCCC2)C1=O	x	x	-3%	x	x	x
C/C(=N\Nc1ncnc2sc(C)c(C)c12)c1ccccn1	67*	-112%	-12%	-15%	49*	3%
CCOc1ccc(OCCSc2nc3ccccc3c(=O)[nH]2)cc1	23	-1%	-3%	-8%	2	1%
Cc1ccc(SCCC(=O)N2CCOCC2)cc1	82	13%	0%	2%	26*	0%
CC(C)=N/N=C1\NC(=O)C(C)S1 (centres undefined)	27	0%	0%	-5%	29*	-1%
Cc1cccc(OCCNc2cc(N3CCOCC3)ccc2[N+](=O)[O-])c1	26*	-12%	1%	17%	30*	0%
CC(=O)c1cccc(NC(=S)NC2CCCCC2)c1	6	4%	2%	5%	-3	2%
COc1cccc(C(=O)Nc2ccc(-c3nc4ccccc4o3)c(O)c2)c1	53*	7%	-3%	-4%	14	14%
CC1CCC(Nc2nc3c(-c4cccc(C(F)(F)F)c4)nnn3c3ccccc23)CC1 (centres undefined)	x	x	2%	x	x	x
CC1(c2ccccc2)C(C#N)C(=O)NC(=O)C1C#N (centres undefined)	x	x	3%	x	x	x
CCN1CCN(C(=S)Nc2ccc([N+](=O)[O-])cc2)CC1	17	5%	-10%	-4%	21*	4%
CCOC(=O)c1cnc(SC)nc1N	-3	-8%	5%	-1%	17*	-10%
O=C(NC1(Cc2ccccc2)CCN(CCc2cccs2)C1=O)c1ccccc1 (centres undefined)	x	x	-9%	-4%	x	x
O=C(N/N=C/c1c[nH]c2ccccc12)c1cc(Br)ccc1O	29	-45%	1%	-6%	18	5%
COC(=O)c1c(C)[nH]c(C(=O)/C=C/c2ccccc2)c1C	89*	3%	-2%	-8%	43*	1%
CN1CC(C(=O)c2ccccc2)C(C(=O)c2ccccc2)C1 (centres undefined)	112*	-151%	-10%	-42%	55*	2%
COc1ccc(Br)cc1CNC(=O)c1cnc2sc(N3CCC(C)CC3)nn2c1=O	x	x	2%	x	x	x
COc1ccccc1OCc1nc(-c2ccc([N+](=O)[O-])cc2)no1	39*	11%	-9%	13%	24*	-9%
COc1cc2c(cc1OC)-c1cc(Nc3ccc4c(c3)OCCO4)nc(=O)n1CC2	78*	-11%	-6%	2%	67*	-2%
Nc1ccc(-c2nc3ccc(-c4nc5ccc(N)cc5[nH]4)cc3[nH]2)cc1	-7	-18%	x	x	0	x
CCNC(=O)N1C(=O)C2(OCCO2)c2ccccc21	2	-1%	-1%	-9%	1	4%
Cc1c(Cl)cccc1NC(CC(=O)c1ccccc1)C(=O)OCC(=O)c1cccs1 (centres undefined)	81*	-25%	-6%	-29%	23*	12%
COc1ccc(NC(=O)c2cc(-c3ccccc3O)no2)cc1	x	x	-6%	x	x	x
SMILES	Shiga inhibitor	NS1 inh	TbPYK inhibitor	SARS PLpro yeast	CHX counter	LmPK inh
Cc1c(C(=O)Nc2ccncc2)sc2nc(-c3ccccc3)cn12	22	-37%	2%	-5%	18*	-19%
COc1cc(NC(=O)NCCn2nnc3cc(S(=O)(=O)N(C)C)ccc32)cc(OC)c1OC	x	x	-5%	x	x	x
CN(C1CCCCC1)S(=O)(=O)c1ccc2c(c1)c(=O)c(C(=O)NCc1ccc(F)cc1)cn2C	x	x	-5%	x	x	x
CC1CC(C)CN(C(=O)Cn2nnc(-c3ccccc3)n2)C1 (centres undefined)	23	-9%	-2%	-13%	-3	-4%
COC(=O)C(CC(C)C)NS(=O)(=O)c1ccccc1Br (centres undefined)	8	x	x	x	14	x
COc1ccc(C(C#N)N2CCC(c3ccccc3)=N2)cc1OC (centres undefined)	27	4%	-3%	-2%	17*	0%
Cc1sc(NC(=S)NC(=O)c2ccco2)c(C#N)c1C	27	-4%	6%	-2%	15*	-1%
CC1CCC(NC(=O)c2ccc(CS(=O)(=O)c3ccc(Cl)cc3)o2)CC1 (centres undefined)	x	x	3%	x	x	x
NC(=S)N/N=C/c1c[nH]c2ccc(OCc3ccccc3)cc12	14	16%	-14%	9%	4	-1%
Cc1cccc(-n2ncc3c(Nc4ccc(F)cc4)ncnc32)c1	52*	-2%	3%	-9%	44*	1%
CC(C)(CCCCCCCCCCC(C)(C)CC(=O)O)CC(=O)O	-2	x	x	x	-3	x
Cc1ccc(N(CC(C)C)S(=O)(=O)c2nnc(NC(=O)c3cccs3)s2)cc1	x	x	-4%	x	x	x
COc1ccccc1CNC(=O)C(Cc1ccccc1)NS(=O)(=O)c1ccc2c(c1)CCN2C(C)=O (centres undefined)	x	x	-8%	x	x	x
NC(=O)c1ccccc1NC(=O)Nc1ccccc1Cl	17	x	3%	0%	15	-1%
CC(C)N=C(NS(=O)(=O)c1ccccc1)C(Cl)(Cl)Cl	38*	-32%	-3%	-29%	19*	-6%
O=S(=O)(Nc1ccc(-n2cnnn2)cc1)c1cccc(F)c1	x	x	0%	0%	x	x
COc1cc(/C=C(\C#N)c2nc3ccccc3[nH]2)ccc1OCc1ccc(F)cc1	x	x	-5%	x	x	x
Cc1ccccc1C(=O)O/N=C(\N)c1ccncc1	53*	-18%	-7%	6%	61*	u
CCOc1ccc(NC(=O)CN(C)C(=O)COc2cccc3c2OC(C)(C)C3)cc1OCC	x	x	1%	-8%	x	x
O=C(NCC(O)c1ccccc1)c1ccccc1 (centres undefined)	60*	5%	1%	0%	32*	-16%
CCOC(=O)c1cc(-c2ccc(F)cc2)n(CCC(=O)NC2CCCCC2)c1C	x	x	3%[15.4 µM]	x	x	x
Cc1ccc(-c2cc(C(=O)O)c3ccccc3n2)c(C)c1	5	7%	1%	1%	18*	-5%
c1ccc(CN2CCN(Cc3cn4cccnc4n3)CC2)cc1	96	x	6%	-3%	5	2%
COc1ccc(-c2nc3ccc(C)cn3c2Cc2ccc(C)cc2)cc1OC	x	x	2%	x	x	x
COc1cccc(C(=O)NCCNC(=O)c2ccc(C)nc2)c1	-4	-6%	2%	-2%	-4	2%
CCCN1CCC(=O)N([C@H](CSc2ccccc2)CC(C)C)CC1	42*	-5%	-3%	5%	45*	3%
COc1ccc(/C(C)=N/Nc2nc(C)c(C(C)=O)s2)cc1	65*	-2%	-1%	10%	12*	0%
